Laboratory results as given in PubChem BioAssay (EPA / NIEHS).
Active and inactive are the calls of the source. Rule for the calls: active = hit-call score of the fitted dose curve at least 0.9, where 1 is the maximum; inactive = score below 0.9.

Assay: ATG_GLI_CIS: Attagene CIS-FACTORIAL HepG2 Assay for human Zinc Finger Protein GLI1 (AID 2282945)
Settings: HepG2, Attagene cis-factorial reporter mRNA, GLI element; actives raise or lower the signal
Protocol: ATG_CIS is a cell-based, multiplexed-readout assay that uses HepG2, a human liver cell line, with measurements taken at 24 hours after chemical dosing in a 24-well plate.ATG_GLI_CIS is one of 52 assay component(s) measured or calculated from the ATG_CIS assay. It is designed to make measurements of mRNA induction, a form of inducible reporter, as detected with fluorescence intensity signals by Reverse transcription polymerase chain reaction (RT-PCR) and Capillary electrophoresis technology.Data from the assay component ATG_GLI_CIS was analyzed into 1 assay endpoint. This assay endpoint, ATG_GLI_CIS, was analyzed with bidirectional fitting relative to DMSO as the negative control and baseline of activity. Using a type of inducible reporter, measures of mRNA for gain or loss-of-signal activity can be used to understand the reporter gene at the transcription factor-level as they relate to the gene GLI1. Furthermore, this assay endpoint can be referred to as a primary readout, because this assay has produced multiple assay endpoints where this one serves a reporter gene function. To generalize the intended target to other relatable targets, this assay endpoint is annotated to the dna binding intended target family, where the subfamily is zinc finger.
Human liver HepG2 cells are transiently transfected with multiple reporter transcription units (MRTUs) in 6-well plates using FuGene 6 reagent (Roche; 3 ml FuGene/1 mg DNA). The MRTU constructs are regulated by a cis-regulating element (promoter). […] A major difference between the CIS and TRANS system is that in CIS activities of endogenous TFs are measured, whereas the TRANS assay evaluates changes in activities of exogenous, chimeric NR-Gal4 proteins. […] At the end of 24 hour incubation, total RNA was isolated using TriZol reagent (Invitrogen). The isolated RNA is then reverse-transcribed using oligo(dT) primer and Mo-MLV reverse transcriptase (Invitrogen) with DNAse I (Ambion) treatment for 30 min. The one-tenth of the produced cDNA was amplified by PCR using Taq DNA polymerase (Invitrogen) and two reporter sequence-specific primers. The PCR products were fluorescently labeled by primer extension with 6-arboxyfluorescein (6-FAM) 5'-labeled reporter sequence-specific primer (2 min at 95 C, 20 s at 68 C and 10 min at 72 C) and these products were digested with 5U of HpaI (New England Biolabs) for 2h at 37 C. The fragments were purified using Qiaquick PCR columns (Qiagen), analyzed on an ABI 3130xL genetic analyzer (Applied Biosystems) with peak positions identified by using a set of X-rhodamine (ROX)-labeled MapMarker1000 molecular weight standards (BioVentures). The raw capillary electrophoresis data was processed using Attagraph software (Attagene).

SMILES | outcome | AC50
Brc1c(Br)c(Br)c(Oc2c(Br)c(Br)c(Br)c(Br)c2Br)c(Br)c1Br | inactive | 
Cc1ccc2nc3sc(=O)sc3nc2c1 | inactive | 
Cc1c([N+](=O)[O-])c(C)c([N+](=O)[O-])c(C(C)(C)C)c1[N+](=O)[O-] | inactive | 
[F][Sn]([c]1ccccc1)([c]1ccccc1)[c]1ccccc1 |  | 2.18 µM (active)
C=CC(=O)OCC(COC(=O)C=C)(COC(=O)C=C)COC(=O)C=C | inactive | 
CCOP(=S)(OCC)OP(=S)(OCC)OCC | inactive | 
CCCCCCCCCCCCN(C)C | inactive | 
O=C(O)CC(O)(CC(=O)O)C(=O)O | inactive | 
O=c1[nH]c2ccccc2n1C1CCN(CCCC(c2ccc(F)cc2)c2ccc(F)cc2)CC1 | inactive | 
CC(C)(C)c1ccc(CCOc2ncnc3ccccc23)cc1 | inactive | 
Brc1ccc(Oc2c(Br)cc(Br)cc2Br)c(Br)c1 | inactive | 
CC(C)(c1ccccc1)c1cc(-n2nc3ccccc3n2)c(O)c(C(C)(C)c2ccccc2)c1 | inactive | 
C=CCOC(F)(C(F)(F)F)C(F)(F)F | inactive | 
c1cc[c]([Sb]([c]2ccccc2)[c]2ccccc2)cc1 | inactive | 
CCOP(=S)(OCC)O/N=C(\C#N)c1ccccc1 | inactive | 
CCCSP(=S)(OCC)Oc1ccc(Cl)cc1Cl (stereo not given) | inactive | 
C1CN2CCN1CC2 | inactive | 
Oc1cccc(-c2ccccc2)c1 | inactive | 
C=C(C)C(=O)OCC(CC)CCCC (stereo not given) | inactive | 
CCCSP(=S)(OCC)Oc1ccc(SC)cc1 (stereo not given) | inactive | 

SMILES | outcome | AC50
CCCCCCCCCCCCBr | inactive | 
Nc1nc(=S)[nH][nH]1 | inactive | 
CC1CC(=O)O1 (stereo not given) | inactive | 
O=C(O)COc1cc(Cl)c(Cl)cc1Cl | inactive | 
CNC(=O)N(C)c1nc2ccccc2s1 | inactive | 
Cc1cccc(OP(=O)(Oc2cccc(C)c2)Oc2cccc(C)c2)c1 | inactive | 
CC(C=O)Cc1ccc2c(c1)OCO2 (stereo not given) | inactive | 
O=[N+]([O-])c1ccc(Nc2ccccc2)cc1 | inactive | 
Cc1cc(Cl)ccc1OC(C)C(=O)O (stereo not given) | inactive | 
O=C(CCl)Nc1ccccc1 |  | 25.5 µM (active)
O=C(O)c1cc(I)cc(I)c1I | inactive | 
CC(C)(COCC1CO1)COCC1CO1 (stereo not given) | inactive | 
Cc1cc(C)cc(C)c1 | inactive | 
Clc1ccc(C(Cl)(Cl)Cl)cn1 | inactive | 
CCOCn1c(-c2ccc(Cl)cc2)c(C#N)c(Br)c1C(F)(F)F |  | 157 µM (active)
Nc1ccc(N)cc1 | inactive | 
CC(C)(C)c1ccccc1O | inactive | 
CCCCOC(C)=O | inactive | 
Nc1ccc(Br)cc1 | inactive | 
O=C(CBr)c1ccc(O)cc1 | inactive | 
